Test results reported in ChEMBL document CHEMBL1157539, “Thousands of chemical starting points for antimalarial lead identification” (Nature, 2010).
Whole data set: some 13,000 compounds, median “IFI” near 4, cut for the highest 2% near 17. This is one part of a sample in which the highest values are shown more often than they occur.

Assay: GSK_TCMDC: Inhibition Frequency Index (IFI). The number of non-kinase HTS assays where a compound showed > 50 % inhibition, expressed as a percentage of the number of such assays in which the compound was tested
Format: functional

Row | SMILES | IFI [%]
1 | Cc1ccc(Nc2nc(C)cc(NC3CC3)n2)cc1 | 4.62
2 | N#CCOc1c(C2CCN(CCCCNC(=O)c3ccc(-c4ccc(C(F)(F)F)cc4)cc3)CC2)ccc2c1CCCC2 | 7.08
3 | O=C(NC(Nc1ccc([N+](=O)[O-])cc1)C(Cl)(Cl)Cl)c1ccc(Cl)cc1 (configuration not stated) | 19.9
4 | Cc1ccc(Nc2nc(C)cc(NC3CCCC3)n2)cc1 | 21.3
5 | CCOc1ccc2nc3cc(NC(=O)c4ccco4)ccc3c(N)c2c1 | 20.5
6 | CCc1cc(COc2ccc(CNCCC(C)C)cc2I)c(OCc2ccccc2)c(COc2ccc(CNCCC(C)C)cc2I)c1 | 14.3
7 | OCC1CCN(Cc2cccc(-c3cccc(-c4nc5cc(C(F)(F)F)ccc5[nH]4)c3)c2)CC1 | 5.83
8 | OCCN1CCN(Cc2ccc(-c3cccc(-c4nc5cc(F)ccc5[nH]4)c3)cc2)CC1 | 3.92
9 | CC(C)(C)c1cc(Cl)cc(C(=O)Nc2cc([N+](=O)[O-])ccc2Cl)c1O | 13.7
10 | CN1CCN(Cc2cccc(Nc3nccc(Nc4ccc(Oc5ccccc5)cc4)n3)c2)CC1 | 3.01
11 | COc1ccc(Cc2nc(/N=C(\N)Nc3ccccc3)ccc2OC)cc1 | 22.6
12 | Oc1ccc2nc(NCCCc3ccccc3)nc(NCCCc3ccccc3)c2c1 | 10.9
13 | N#Cc1ccc(NC(=O)Nc2ccc(OC(F)(F)F)cc2)cc1 | 20.5
14 | CN(C)CCC(O)C=C(c1ccc(Cl)cc1)c1ccc(Cl)cc1 (configuration not stated) | 4.69
15 | ON=C1c2cc(OCCN3CCCCC3)c(Cl)cc2-c2cc(Cl)c(OCCN3CCCCC3)cc21 | 9.42
16 | Cc1cccc(-c2nn(-c3ccccc3)c3[nH]c(=O)c(CN4CCSCC4)cc23)c1 | 1.82
17 | CC(=O)Nc1ncc(C(=O)Nc2cccc(-c3cccc(-c4nc5cc(C(F)(F)F)ccc5[nH]4)c3)c2)s1 | 5.41
18 | O=C(/C=C/c1ccc(Cl)c(Cl)c1)NCC[C@@H]1C[C@H]1CCN1CCC(c2c[nH]c3ccccc23)CC1 | 12.3
19 | C=CCc1ccc(C[C@H](NC(=O)OC(C)(C)C)C(=O)OC)cc1 | 18.9
20 | COc1ccc2cc(-c3nc(-c4c(Cl)cccc4Cl)[nH]c3-c3ccnc(NCCC4CCCN4C)c3)ccc2c1 (configuration not stated) | 11.3
21 | CCOc1cc(C(=O)NC2CCN(Cc3ccccc3)C2)ccc1-c1nc2cc(Cl)ccc2[nH]1 (configuration not stated) | 2.14
22 | CN1CCc2cc(NS(=O)(=O)c3ccc(-c4ccc(Cl)cc4)cc3)c(OCCCN3CCCCC3)cc2CC1 | 18.6
23 | CCN(CC)/C(=N\CCCCCC/N=C(\NC(=N)c1ccc(Cl)cc1)N(CC)CC)NC(=N)c1ccc(Cl)cc1 | 12.2

Row | SMILES | IFI [%]
24 | COc1ccc2nccc(N3CCN(CCNCc4ccc5c(n4)NC(=O)CO5)CC3)c2c1 | 3.73
25 | COc1ccc2ccccc2c1CCCCN1CCN(CC(c2ccc(F)cc2)N2CCN(C3CCCC3)CC2)CC1 (configuration not stated) | 12.8
26 | Cc1ccc(C2(CN3CCC(NC(=O)c4n[nH]cc4Cl)CC3)CCCCC2)cc1 | 8.33
27 | Oc1ccc(CCNCCCCCCNCCc2ccc(Br)cc2)cc1O | 5.15
28 | CCCCN(CCCC)/C(=N/C(=N)NCc1ccc(Cl)c(Cl)c1)NCCCCCCN/C(=N\C(=N)NCc1ccc(Cl)c(Cl)c1)N(CCCC)CCCC | 22.9
29 | Nc1c2c(nc3ccc(NC(=O)c4ccccc4)cc13)CCCC2 | 2.86
30 | CCCCc1ccc2ncc(C(=O)OCC)c(O)c2c1 | 0.78
31 | O=C(Nc1ccc(OC(F)(F)F)cc1)Nc1ccc([N+](=O)[O-])cc1 | 20.1
32 | Cc1ccc(C)c(NC(=O)Nc2ccc(C)c(-c3ccc(C(=O)Nc4ccncc4)cc3)c2)c1 | 14.1
33 | O=C(NCCc1ccccc1)N(Cc1ccc(-c2cccc(CN3CCNCC3)c2)cc1)C1CCN(Cc2ccccc2)CC1 | 6.67
34 | O=C(Nc1ccc(Cl)cc1)c1ccc(CN2CCCN(Cc3cccc(Cl)c3)CC2)cc1 | 8.66
35 | COc1cc(NCCCNCc2cn(Cc3cc(Br)cc(Br)c3)c3ccccc23)nc2ccccc12 | 17.4
36 | COc1cc(NC(=O)Nc2ccc(Br)cc2C(=O)Nc2ccc(Br)cc2)cc(OC)c1OC | 1.55
37 | COc1cc2nc(N3CCC(CNC(=O)c4ccc(-c5ccc(C#N)cc5C)cc4)CC3)nc(N)c2cc1OC | 6.31
38 | Cc1cccc2nc(-c3cccc(-c4ccc(NC(=O)c5ccncc5)cc4)c3)[nH]c12 | 4.42
39 | CC(=O)c1ccc(NC(=O)Nc2ccc3nccc(N4CCN(C)CC4)c3c2)cc1 | 0
40 | Cc1cc(C)c(CON2C(=N)N=C(N)NC2(C)C)cc1C | 3.57
41 | COc1ccccc1-n1ccnc1SCC(=O)Nc1cccc(C(F)(F)F)c1 | 5.93
42 | COc1ccc(-c2ccccc2OCCCNc2nc(NCCc3ccc(O)cc3)nc(N3CCNCC3)n2)cc1 | 13.8
43 | COc1cc(NC(=O)c2sc(-c3ccc(Cl)cc3)cc2NC(=O)c2cccnc2)ccc1OCCN1CCCC1 | 7.19
44 | Nc1c(I)cc(C(=O)Nc2ccc3nc4c(c(N)c3c2)CCCC4)cc1I | 22.8
45 | COc1cccc(NC(=O)c2cc(Br)cc(N3CCN(c4ccncc4)CC3)c2)c1 | 12.5
46 | CCN(CC)Cc1cccc(-c2cc3c(-c4ccc(C(=O)O)c(C(C)C)c4)ccnc3[nH]2)c1OC | 0

Row | SMILES | IFI [%]
47 | NCCCOc1cnc(-c2ccccc2)c2nc(-c3nonc3N)n(CCc3ccccc3)c12 | 18.8
48 | O=C(Nc1ccc(Cl)cc1)N[C@H]1CCN(Cc2ccc(OCCCN3CCCCC3)cc2)C1 | 7.14
49 | COc1cccc(OC)c1CN1CCC(N(C)CCCCCCCCCN2CCC(OC(=O)Nc3ccccc3-c3ccccc3)CC2)CC1 | 17.3
50 | O=C(Nc1ccc(-c2nc3ccccc3[nH]2)cc1)c1ccc(N2CCCC2)c([N+](=O)[O-])c1 | 0.99
51 | Cc1ccc2cc(NCCCCCCCCON3C(N)=NC(N)=NC34CCCCC4)ccc2n1 | 11.6
52 | CCOc1ccc2nc3cc(N)ccc3c(N)c2c1 | 2.08
53 | Fc1ccc2[nH]c(-c3cccc(-c4cccc(CN5CCN(c6ccncc6)CC5)c4)c3)nc2c1 | 13.6
54 | COc1ccc2c(=NN=Cc3ccc(OC)c4ccccc34)cc(C)[nH]c2c1 | 2.14
55 | CC(N)(Cc1ccc(O)cc1)c1nnn[nH]1 (configuration not stated) | 0
56 | COc1ccc2c(CNCCCCCCNCc3c(OC)ccc4cc(OC)ccc34)c(OC)ccc2c1 | 7.38
57 | Cc1cc(N)c2cc(NC(=O)c3ccc4ccccc4c3)ccc2n1 | 6.08
58 | Cc1cc(C(=O)NC2CCN(CC3(c4ccccc4)CCCCC3)CC2)on1 | 6.38
59 | CN1CCN(CC(=O)Nc2cccc(-c3cccc(-c4nc5ccccc5[nH]4)c3)c2)CC1 | 1.8
60 | Nc1cccc(CNCc2ccc(-c3cccc(-c4nc5cc(C(F)(F)F)ccc5[nH]4)c3)cc2)c1 | 15.2
61 | CCn1c(-c2nonc2N)nc2c(-c3cccc(NC(=O)NC45CC6CC(CC(C6)C4)C5)c3)ncc(OCCCN)c21 | 16.7
62 | CC(C)NCC(=O)Nc1cccc(C(=O)Nc2cccc(C(F)(F)F)c2)c1 | 2.04
63 | NCc1cccc(-c2ccc3ccnc(N)c3c2)c1 | 2.86
64 | C=CCn1ccc2c3c(N)nc(N)nc3ccc21 | 6.4
65 | Cc1cc(=O)[nH]c(-n2nc(C)cc2NC(=O)C(c2ccccc2)c2ccccc2)n1 | 10.4
66 | O=[N+]([O-])c1cnc(Nc2ccccc2O)nc1Nc1ccccc1O | 19.2
67 | Oc1c(C(Nc2nc3ccccc3s2)c2ccc(OC(F)F)cc2)ccc2cccnc12 (configuration not stated) | 9.4
68 | O=C(Nc1ccccc1Cc1ccccc1)c1ccccc1C(F)(F)F | 0.78
69 | CC(C)COc1ccc(Cl)cc1Cc1ccc(-c2nc3ccc(C(F)(F)F)cc3[nH]2)o1 | 11.3

Row | SMILES | IFI [%]
70 | CC(C)Oc1ccc(CCCON2C(=N)N=C(N)NC2(C)C)cc1 | 5.63
71 | Cc1cc(N[C@@H](Cc2ccccc2)C(=O)NCCOc2ccccc2)nc(NCCc2cccs2)n1 | 11.6
72 | CN(C)CCCNc1ncnc2c1[nH]c1ccc(F)cc12 | 2.14
73 | CCCCSc1ccc(CNCCCCCCNCc2ccc(SCCCC)c3ccccc23)c2ccccc12 | 14.8
74 | COc1cccc(OC)c1OCCCON1C(=N)N=C(N)NC1(C)C | 2.9
75 | COc1cc2nccc(Nc3ccc(OCc4ccc(NC(C)=O)cc4)cc3)c2cc1OC | 5.84
76 | CC(C)(C)c1cc([N+](=O)[O-])cc(C(=O)Nc2ccccc2C(F)(F)F)c1O | 22.7
77 | NCCNc1ccc([N+](=O)[O-])cc1C(=O)Nc1cccc(C(F)(F)F)c1 | 1.45
78 | CCn1c(-c2nonc2N)nc2c(-c3ccccc3)ncc(OCCCNCCCN3CCOCC3)c21 | 3.08
79 | COc1ccc(C(=O)NC(Nc2ccc([N+](=O)[O-])cc2)C(Cl)(Cl)Cl)cc1 (configuration not stated) | 13.4
80 | c1ccc(Oc2ccc(Nc3ccnc(Nc4cccc(CNCCCN5CCOCC5)c4)n3)cc2)cc1 | 7.41
81 | CC(C)Oc1ccc2ccccc2c1CNCCCCCCNCc1c(OC(C)C)ccc2ccccc12 | 18.5
82 | C#Cc1cccc(NC(=O)[C@H](CC2CCCCC2)Nc2ccc(C#N)c3ccccc23)c1 | 3.77
83 | OC(CNc1ccnc(Nc2cccc(Cl)c2)n1)c1ccc(C(F)(F)F)cc1 (configuration not stated) | 11
84 | O=S(=O)(Nc1cccc(CCN2CCCCC2CCN2CCCC2)c1)c1ccc2ccccc2c1 (configuration not stated) | 13.1
85 | Ic1cc(CNC2CCCCC2)ccc1OCc1cccc(COc2ccc(CNC3CCCCC3)cc2I)c1 | 10.1
86 | Fc1ccc2[nH]c3c(NCCN4CCCCC4)ncnc3c2c1 | 1.4
87 | O=C(NC1CCC(N2CCC(c3ccccc3C(F)(F)F)CC2)CC1)c1cc2ccccc2[nH]1 (configuration not stated) | 10.4
88 | CCn1c(Sc2ccc([N+](=O)[O-])c(C#N)c2)nnc1-c1ccc(Cl)cc1 | 3.4
89 | c1ccc2c(CNCCCN3CCN(CCCNCc4c5ccccc5cc5ccccc45)CC3)c3ccccc3cc2c1 | 15.3
90 | COc1ccc2c(=NN=C(C)c3ccccn3)cc(C)[nH]c2c1 | 4.96
91 | CCCNCc1ccc(-c2ccc(CN(CC3CCCO3)C(=O)C3CC(=O)c4ccccc43)cc2)nc1 (configuration not stated) | 1.41
92 | NS(=O)(=O)c1cccc(-c2ccc3nccc(-c4cccc(S(N)(=O)=O)c4)c3c2)c1 | 0
